Measurements reported in the supplement of paper PMC5407854, “Inhibitor of ppGalNAc-T3-mediated O-glycosylation blocks cancer cell invasiveness and lowers FGF23 levels” (eLife, 2017).
Whole data set: some 1,700 compounds, median “T2 sensor activation Q score (MG/GFP ratio z-score vs DMSO controls)” near 0.3, cut for the highest 2% near 1.9. The full list was thinned out, with the highest values kept by preference.

Tested on: ppGalNAc-T2 sensor
Experiment: T2 sensor activation Q score (MG/GFP ratio z-score vs DMSO controls) (SD units); higher = more sensor activation (inhibition of ppGalNAc-T2 glycosylation)
Details: HEK293 sensor cells; 10 µM; 6 h
Method: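 Cells were treated with compound at 10 uM for 6 h, then MG/GFP ratio was read by flow cytometry (10,000 cells per well, duplicate wells). Q = (R - R_neg)/SD_neg relative to DMSO vehicle controls; the signal rises when the glycosyltransferase is inhibited.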

Row | SMILES | T2 sensor activation Q score
1 | COc1ccc(Cc2nnc(SC)n2-c2ccc(F)cc2)cc1OC | 0.45
2 | CCn1c(=O)n(C)c2c(=O)n(C)c(=O)n(C)c21 | -1.1
3 | C#CC(C)OCC1CNC(=S)O1 (stereo unspecified) | -1.4
4 | CCCCCC(=O)N1CCCCC1 | -1.85
5 | O=[N+]([O-])c1cccc(/C=C/c2ccccn2)c1 | -1.2
6 | Oc1ccc(-c2nc3ccccc3s2)c(O)c1 | 0.2
7 | O=c1nc(Oc2ccccc2)nc2ncccn12 | 1.9
8 | CC(C)CCCCCCCCCCCCC(=O)NCC(=O)NC1C(C)OC(Nc2ncnc3nc[nH]c23)C(O)C1O (stereo unspecified) | 8.6
9 | O=C(Nc1nc2ccccc2s1)Nc1ccc([N+](=O)[O-])cc1Cl | 0.35
10 | CCCCCCCCC(=O)c1c(OC)oc(C=O)cc1=O | 0.5
11 | OC(c1cc(-c2ccc(C(F)(F)F)cc2)nc(C(F)(F)F)c1)C1CCCCN1 (stereo unspecified) | 0.5
12 | Cc1csc(NC(=O)c2ccc(C(=O)Nc3nc(C)cs3)cc2)n1 | 0.5
13 | O=C(c1ccccc1)C1N=NCC1c1ccc(Cl)cc1 (stereo unspecified) | 0.05
14 | c1ccc(-c2nc3ccccc3s2)nc1 | 0.6
15 | Cc1c(COC(=O)NC(C)C)c(COC(=O)NC(C)C)c2n1CS(=O)(=O)C2 | -0.4
16 | Cn1c(=O)c2c(nc(N3CCCCC3)n2C)n(C)c1=O | -0.7
17 | Cc1c2oc3c(C)ccc(C(=O)N[C@@H]4C(=O)N[C@H](C(C)C)C(=O)N5CCC[C@H]5C(=O)N(C)CC(=O)N(C)[C@@H](C(C)C)C(=O)O[C@@H]4C)c3nc-2c(C(=O)N[C@@H]2C(=O)N[C@H](C(C)C)C(=O)N3CCC[C@H]3C(=O)N(C)CC(=O)N(C)[C@@H](C(C)C)C(=O)O[C@@H]2C)c(N)c1=O | -1.15
18 | C=C(C)C(=O)Oc1ccc(N=Nc2ccc(C)cc2)ccc1=O | 1.1

Row | SMILES | T2 sensor activation Q score
19 | O=C(Nc1ccc(Nc2ccccc2)cc1)Nc1ccccc1Cl | -1.35
20 | O=C(Nc1ccc(C2=NCCCN2)cc1)Nc1ccc(C2=NCCCN2)cc1 | -0.6
21 | COc1ccccc1NC(=O)Oc1cccc(OC(=O)c2ccccc2)c1 | 0.2
22 | COc1ccc(-c2cc(-c3ccccc3)c(-c3ccccc3)nn2)cc1 | -0.95
23 | CN(C)c1ccc(C(c2ccc(N(C)C)cc2)c2ccc([N+](=O)[O-])cc2)cc1 | 0.55
24 | N#CCCCCN1CCCC1 | -0.65
25 | CCOP(=O)(OCC)/C(C#N)=C/c1ccc(-c2ccc(F)cc2F)o1 | -0.9
26 | CC1=NCC(C)c2ccccc21 (stereo unspecified) | 3.25
27 | O=C(c1ccccc1)c1ccccc1C(=O)c1ccccc1 | 0.65
28 | COC(=O)c1c(-c2ccccc2)[nH]c(-c2nccc3ccccc23)c1C(=O)OC | -0.35
29 | Nc1ccc(N=Nc2ccccc2)c2ccccc12 | -0.25
30 | S=c1[nH]c2ccccc2n2cccc12 | 1.1
31 | Oc1c(N=Nc2nn[nH]n2)ccc2ccccc12 | 3.6
32 | COc1ccc2c(c1)CCN1C2CCN2C(=O)CCC21 (stereo unspecified) | 0.9
33 | Clc1ccc(Oc2nc3c(Cl)cccc3s2)cc1Cl | 0.85
34 | CCN1CCCC(Sc2nc3c([nH]2)c(=S)n(C)c(=O)n3C)C1 (stereo unspecified) | 0.45
35 | O=c1cccc2cc(O)c(O)c(O)c2c1O | 2.35
36 | CCOC(=O)C(=O)C1C(=O)Nc2ccccc21 (stereo unspecified) | 1.15
